Assay [1] can be described thus: NCI Yeast Anticancer Drug Screen. Data for the rad50 strain (AID 155).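 Further: 0% = growth of vehicle-only cultures of the same strain.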 The settings on record: S. cerevisiae rad50 strain growth inhibition; at 50.0 µM; active compounds read high. A digest of the protocol: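 DNA repair mutant yeast, compound exposure, growth read-out; inhibition is taken relative to vehicle.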
Assay [2] is described as follows: NCI Yeast Anticancer Drug Screen. Data for the mec2-1 strain (AID 157). The settings on record: S. cerevisiae mec2-1 strain, at 50.0 µM, active compounds read high. The essentials: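 mec2-1 yeast strain, carrying an alteration in DNA damage repair or cell cycle control, was exposed to compounds; growth inhibition was measured relative to vehicle-treated controls.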
A short description of assay [3]: NCI Yeast Anticancer Drug Screen. Data for the sgs1 mgt1 strain (AID 161).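 Further: 0% = growth of cultures given vehicle only.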 The settings on record: S. cerevisiae sgs1 mgt1 strain, at 50.0 µM, active compounds read high. A digest of the protocol:
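Compounds are added to genetically altered yeast, and growth is compared with cultures given vehicle alone to give percent inhibition.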

The nature of assay [4]: NCI Yeast Anticancer Drug Screen. Data for the cln2 rad14 strain (AID 165).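 Further: 0% = growth equal to vehicle treated cultures.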 The settings on record: S. cerevisiae cln2 rad14 strain, at 50.0 µM, active compounds read high. The essentials: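 Yeast carrying cln2 and rad14 alterations (cell cycle control and DNA damage repair) were exposed to compounds. Growth inhibition was measured against vehicle-treated controls.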
A short description of assay [5]: NCI Yeast Anticancer Drug Screen. Data for the bub3 strain (AID 167). To be noted: S. cerevisiae bub3 mutant strain, at 50.0 µM, active compounds read high. The essentials: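 In this screen, a yeast mutant lacking normal mitotic checkpoint function is challenged with compound. Relative growth versus vehicle gives the inhibition value.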
Assay [6] in a line: NCI Yeast Anticancer Drug Screen. Data for the mlh1 rad18 strain (AID 175). The settings on record: S. cerevisiae mlh1 rad18 strain growth inhibition; at 50.0 µM; active compounds read high. The essentials:
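Growth inhibition of the yeast strain was measured after compound exposure and expressed relative to vehicle-treated controls. The strain carries defined defects in DNA damage repair.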

This is part of a sample that, as a whole, favours compounds with a hit. Of some 79,000 tested, about 15% had one in any assay. Unmarked numbers belong to inactive results. The source made the active and inactive calls. No stated cut-off is given here; in the data, active means growth inhibition above about 70%; inactive means the rest.

With `COc1ccc(C(O)C2CC(=O)NN=C2C)cc1OC` (stereo not drawn), the growth inhibition was 8.05% in assay [1]; -0.85% in assay [2]; -3.3% in assay [3]; 6.7% in assay [4]; 8.7% in assay [5]; -1.7% in assay [6].

With `Nc1ncnc2c1ncn2C1OC(C(O)CO)C(O)C1N` (stereo not drawn), the growth inhibition was -15.7% in assay [1]; -0.3% in assay [2]; -13.7% in assay [3]; -14.8% in assay [4]; 0.55% in assay [5]; -23.6% in assay [6].

As to `CC(=O)c1ccccc1NCC(=O)Nn1cnc2ccc(S(=O)(=O)Nc3ccccc3C(C)=O)cc2c1=O`, the growth inhibition in assay [1] is 7.25%; in assay [2], -21.3%; in assay [3], 12.9%; in assay [4], 18.6%; in assay [5], 11.5%; in assay [6], 7.6%.

`CC1(C)C(=NNC(=S)NN)C(C)(C)C1=NNC(=S)NN`: the growth inhibition is 40.5% in assay [1]; 36% in assay [2]; 42.4% in assay [3]; 18.9% in assay [4]; 46.5% in assay [5]; 38.7% in assay [6].

On to `O=C(OCCO)c1ccccc1O`, for which the growth inhibition in assay [1] is 2.95%; in assay [2], -0.8%; in assay [3], -34%; in assay [4], 3.3%; in assay [5] it was -0.9%; in assay [6], 1.35%.

For `S=C(S)NCNC(=S)S.[Zn+2]`, the growth inhibition in assay [1] is 1.65%; in assay [2] it was 12.2%; in assay [3] it was 26.1%; in assay [4] it was -64.2%; in assay [5] it was 28.2%; in assay [6], 29.4%.

Regarding `COc1ccc2c(c1)CC[C@@H]1[C@@H]2CC[C@@]2(C)[C@H]1C[C@@](C)(O)[C@H]2O`, the growth inhibition is -5.65% in assay [1]; 3.05% in assay [2]; -2.45% in assay [3]; -59.9% in assay [4]; 10.8% in assay [5]; -11.7% in assay [6].

For `CCC(CC)NNC(CC)CC`, the growth inhibition in assay [1] is -1.8%; in assay [2] it was -0.6%; in assay [3] it was -8.05%; in assay [4], 5.35%; in assay [5], -16.3%; in assay [6] it was -8.25%.

With `N#CCCC1(c2ccccc2)CCC/C(=C/c2ccccc2)C1=O` (stereo not drawn), the growth inhibition is 11.8% in assay [1]; 14.1% in assay [2]; 1.7% in assay [3]; 7.1% in assay [4]; 17.4% in assay [5]; 3% in assay [6].

As for `CC(NS(=O)(=O)c1cccc(C(=O)O)c1)c1ccccc1` (stereo not drawn), the growth inhibition in assay [1] was 10.3%; in assay [2], -14.5%; in assay [3], 0.3%; in assay [4], -38.4%; in assay [5], 3.25%; in assay [6], -0.05%.

For the compound `Cc1cc(NS(=O)(=O)c2ccc(Nc3c4ccccc4nc4c(C(=O)NCCN(C)C)cccc34)cc2)no1`, the growth inhibition in assay [1] is -37.8%; in assay [2], 3.4%; in assay [3], -41.5%; in assay [4], 11.9%; in assay [5], -22.7%; in assay [6], -14.6%.

For the compound `NC(=O)CC(Nc1ncc2c(n1)-c1ccccc1OC2)C(=O)O` (stereo not drawn), the growth inhibition was 37.6% in assay [1]; -16.4% in assay [2]; -10.5% in assay [3]; 9.95% in assay [4]; -45.8% in assay [5]; -53.8% in assay [6].

For `COc1cc(O)c2c(c1)C(=O)c1cc3c(c(O)c1C2=O)CC(OC)C(C)(O)C3O` (stereo not drawn), the growth inhibition is 90.5% (active) in assay [1]; 91.3% (active) in assay [2]; 91.8% (active) in assay [3]; 88.5% (active) in assay [4]; 91.8% (active) in assay [5]; 91.2% (active) in assay [6].

For `COC(=O)CN(C(=O)c1ccc(OC(C)=O)cc1)c1ccccc1`, the growth inhibition was 4.25% in assay [1]; 23.3% in assay [2]; -6.7% in assay [3]; 9.1% in assay [4]; 3.45% in assay [5]; -28.1% in assay [6].

As for `COc1ccc(NC(N)=O)cc1`, the growth inhibition in assay [1] was 12.2%; in assay [2], -16.4%; in assay [3], 0.05%; in assay [4], -1.25%; in assay [5] it was -6.35%; in assay [6] it was 10.4%.

As to `CC(C)COC(=N)c1ccccc1C1(O)CCCCC1`, the growth inhibition in assay [1] is -19.9%; in assay [2], -10.1%; in assay [3], -9.5%; in assay [4], -18.8%; in assay [5], 0.6%; in assay [6] it was -17.6%.

As to `COC(=O)C1CC(OC(C)=O)C2OC(C)(C)OC2C1OC(C)=O` (stereo not drawn), the growth inhibition in assay [1] was 7.5%; in assay [2] it was 1.55%; in assay [3], -3.15%; in assay [4], 0.55%; in assay [5], 8.55%; in assay [6], -3%.

In the case of `Cc1cc(S(=O)(=O)O)ccc1Cl`, the growth inhibition in assay [1] is -27.3%; in assay [2], -8.2%; in assay [3] it was -19.3%; in assay [4], -38.9%; in assay [5], -0.25%; in assay [6], -31.8%.

As for `CCOc1ccc(NC(=O)C(C)O)cc1` (stereo not drawn), the growth inhibition in assay [1] is -29.9%; in assay [2], -14.4%; in assay [3], -20.2%; in assay [4] it was 6.1%; in assay [5] it was -3.65%; in assay [6] it was -14.3%.

On to `COCCCCCC(=O)OC`, for which the growth inhibition in assay [1] is 5.05%; in assay [2] it was 17.1%; in assay [3], 6.4%; in assay [4], 4.5%; in assay [5] it was -7%; in assay [6] it was 0.5%.

Consider `CC(=O)NNc1nc(C)c(C(=O)NNC(=O)C(=O)Nc2ccc(C)c(C)c2)s1`, for which the growth inhibition in assay [1] was 8.7%; in assay [2], -1.2%; in assay [3] it was -6.05%; in assay [4], 4.8%; in assay [5] it was 20.9%; in assay [6] it was -1.45%.

For `Cn1c2c(c(=O)n(C)c1=O)C(=Nc1ccccc1)C(=O)N2`, the growth inhibition in assay [1] was 0.2%; in assay [2], 9.25%; in assay [3], 7.2%; in assay [4], -38.3%; in assay [5] it was 1.65%; in assay [6], 14.3%.

`O=[N+]([O-])c1ccc(O)c(O)c1`: the growth inhibition was -23.6% in assay [1]; -1.7% in assay [2]; -10% in assay [3]; 12.8% in assay [4]; 5.6% in assay [5]; -6.85% in assay [6].

Take `O=c1[nH]cccc1O`: the growth inhibition in assay [1] was 5.2%; in assay [2] it was 5.5%; in assay [3], -17%; in assay [4], 10.4%; in assay [5], -8.8%; in assay [6] it was 7.25%.

As to `O=C(O)c1ccccc1C(=O)c1ccc(Br)cc1`, the growth inhibition in assay [1] was 8.4%; in assay [2], -20.7%; in assay [3], 10.8%; in assay [4], 14.6%; in assay [5], -3.45%; in assay [6], 10.1%.

Take `O=C1CCC2CCc3cccc1c32` (stereo not drawn): the growth inhibition in assay [1] is 0.15%; in assay [2] it was -7.75%; in assay [3] it was -12.3%; in assay [4], -19.4%; in assay [5], -18.6%; in assay [6], 3.05%.

Regarding `COC1OC(COC(=O)c2ccccc2)C(OC(=O)c2ccccc2)C(OC(=O)c2ccccc2)C1OC(=O)c1ccccc1` (stereo not drawn), the growth inhibition in assay [1] was -1.3%; in assay [2] it was -30.8%; in assay [3], -13.6%; in assay [4] it was -9.4%; in assay [5], -29.8%; in assay [6], -14.8%.

For the compound `Nc1ccccc1Nc1ccncc1`, the growth inhibition in assay [1] was -3%; in assay [2], 11.2%; in assay [3], -1.7%; in assay [4], -26.9%; in assay [5] it was -23.8%; in assay [6], -5.7%.

For `CC[C@@]1(O)C[C@H](OC2CC(N(C)C)C(OC3CC(O)C(OC4CC(O)C(O)C(C)O4)C(C)O3)C(C)O2)c2c(cc3c(c2O)C(=O)c2c(O)ccc(O)c2C3=O)[C@H]1C(=O)OC` (stereo partly drawn), the growth inhibition in assay [1] is -25.1%; in assay [2], -14.8%; in assay [3], -35%; in assay [4] it was 4.3%; in assay [5], 1.95%; in assay [6], 7.45%.

Regarding `CC(=O)CCc1ccccc1`, the growth inhibition was 5.6% in assay [1]; -7.8% in assay [2]; -0.9% in assay [3]; -23% in assay [4]; -1.75% in assay [5]; 1.9% in assay [6].

As for `C/C=C/C=N/N(C(=O)c1cc([N+](=O)[O-])cc([N+](=O)[O-])c1)C1=NC(c2ccccc2)C(c2ccccc2)=NN1` (stereo not drawn), the growth inhibition in assay [1] was 41.9%; in assay [2], 24.4%; in assay [3], 13%; in assay [4], 41.1%; in assay [5], 15.3%; in assay [6], 26.3%.

As to `CCCCCSc1ncnc2c1ncn2CO`, the growth inhibition in assay [1] was 0.9%; in assay [2], 18.1%; in assay [3], 7.45%; in assay [4], 9.75%; in assay [5], 42.7%; in assay [6], 3.6%.

In the case of `OC(COc1ccc(Cl)cc1Cl)CN1CCCC1` (stereo not drawn), the growth inhibition in assay [1] was 10.1%; in assay [2], 11.8%; in assay [3] it was 17.7%; in assay [4], 5.05%; in assay [5] it was -23.4%; in assay [6], 18.1%.

As for `O=C(CCCc1ccccc1)OCC(=O)c1ccc(-c2ccccc2)cc1`, the growth inhibition is 19.4% in assay [1]; 6.45% in assay [2]; 11.2% in assay [3]; 3.45% in assay [4]; 12.8% in assay [5]; 14.6% in assay [6].

`COc1cccc(C2NC(=O)c3c(n[nH]c3N)S2)c1O` (stereo not drawn): the growth inhibition in assay [1] was -14.8%; in assay [2], -43.4%; in assay [3] it was -10.5%; in assay [4] it was -6.55%; in assay [5], 5.85%; in assay [6], -40.1%.

For the compound `BrCc1ccc(C[P+](c2ccccc2)(c2ccccc2)c2ccccc2)cc1`, the growth inhibition in assay [1] is 26.3%; in assay [2], 15.3%; in assay [3], 16.2%; in assay [4] it was 7%; in assay [5], 29.2%; in assay [6], 28.4%.

In the case of `C1CCC(C2CCC(C3CCCCC3)CC2)CC1` (stereo not drawn), the growth inhibition is -14.1% in assay [1]; -8.75% in assay [2]; -9.55% in assay [3]; -45.6% in assay [4]; 6.35% in assay [5]; 6.15% in assay [6].

`ClCC1COC(CCc2ccccc2)O1` (stereo not drawn): the growth inhibition in assay [1] was 18.4%; in assay [2], -3.5%; in assay [3] it was -10.9%; in assay [4], 64.2%; in assay [5], 3.1%; in assay [6] it was 7.7%.

(Values after PubChem BioAssay (NCI).)
